# Inconclusive results are not listed. Values without a mark were called inactive. Calls follow the shape of the dose curve; as a rule, active = well fitted cell-killing curve with a large enough effect in the repeat runs; inconclusive = weak or mixed curves, or effect the other way; inactive = flat fitted curve, though single readings scatter.
# Test: qHTS RealTime-Glo MT Cell Viability Assay in HepG2 cells - 0 hour (AID 1224889); also: nearly all actives have a fitted effect of over 50% in size
# Conditions: RealTime-Glo luminescence; series mostly up to 76.8 µM; activity change, negative = cytotoxicity: at the top concentration
# Outline: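 Compound treatment began 5 h after plating HepG2 cells (600/well) with NanoLuc luciferase and prosubstrate. Plates stayed at 37 C for 40 h; luminescence was captured at six time points, 0 h through 40 h.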
# % is scaled to controls: 0 for no effect and ±100 for the full control effect.
row,Compound,"activity change, negative = cytotoxicity"
1,Oc1ccc(CCNCCCCCCNCCc2ccccc2)cc1O,-1.79% [at 35.3 µM]
2,CCN(CCCCOC(=O)c1ccc(OC)c(OC)c1)C(C)Cc1ccc(OC)cc1 (stereo not drawn),-0.011% [at 35.3 µM]
3,O=Cc1ccc(Cl)c([N+](=O)[O-])c1,-2.76%
4,CC(C)CCCCCCCOC(=O)c1ccc(C(=O)OCCCCCCCC(C)C)c(C(=O)OCCCCCCCC(C)C)c1,-2.72%
5,Cc1ccc(NC(=O)c2ccc(CN3CCN(C)CC3)cc2)cc1Nc1nccc(-c2cccnc2)n1,-8.61% [at 35.3 µM]
6,CCn1nc(Cc2ccccc2)cc1C1CCN(C[C@H]2C[C@H](N(C)[C@@H](C(=O)O)C(C)C)C[C@@H]2c2cccc(F)c2)CC1,-1.63%
7,O=C(Cl)c1cc(Cl)cc(Cl)c1,-5.02%
8,c1ccc(CCNc2nc(-c3ccccc3)cs2)cc1,-6.27% [at 35.3 µM]
9,O=C(N[C@@H](Cc1ccccc1)[C@@H](O)C(=O)N1C[C@@H](O)[C@@H](O)C1)c1cc2cc(Cl)ccc2[nH]1,-9.4%
10,CC(C)(C)c1ccc(CCC=O)cc1,-18.3%
11,CC(C)(Cc1c[nH]c2ccccc12)NCC(O)COc1ccccc1C#N (stereo not drawn),14.6% [at 35.3 µM]
12,CCOC(=O)CC(O)(CC(=O)OCC)C(=O)OCC,0.837%
13,CCCC(=O)OCCC(C)C,-2.3%
14,CC1=C(C)C(=O)C(CCCCC#CCCCC#CCO)=C(C)C1=O,-0.294% [at 35.3 µM]
15,C[C@H](CN1CCCC1)C(=O)c1ccc(C(F)(F)F)cc1,3.04% [at 35.3 µM]
16,CCC(=O)O[C@]1(C(=O)COC)[C@@H](C)C[C@H]2[C@@H]3CCC4=CC(=O)C=C[C@]4(C)C3(F)[C@@H](O)C[C@@]21C (stereo partly drawn),-20.9% [at 35.3 µM]
17,COC(=O)C(C)(C)C,-2.36%
18,C=C[Si](OCC)(OCC)OCC,-0.151%
19,Oc1ccc(Oc2ccccc2)cc1,12.7%
20,O=C1c2ccccc2C(=O)C1c1ccc2ccccc2n1,-26.7% [at 35.3 µM]
21,O=C(OCCOCCOCCOC(=O)c1ccccc1)c1ccccc1,-5.99%
22,c1ccc(CN(Cc2ccccc2)Cc2ccccc2)cc1,-2.5%
23,Cc1c(N=C=O)cccc1N=C=O,0.428%
24,CCC(CC)C(=O)O,12.7%
25,CCCN(C1CCN(C(=O)C2CCNCC2)CC1)[C@@H]1CCc2ccc(OC)cc2C1,-13.9%
26,Clc1cc(Cl)c2c(c1)N=C1CCCCCN1C2,-8.78% [at 35.3 µM]
27,C=C[Si]1(C)O[Si](C)(C=C)O[Si](C)(C=C)O[Si](C)(C=C)O1 (stereo not drawn),9.37%
28,CCOC(C)OCC,-5.34%

# From PubChem BioAssay (Tox21)
